Drawing on PubChem BioAssay (Tox21), this text covers Potency for seven compounds.

Each structure is given as a SMILES string. Several values for one entry are separate records, joined by “and”; a condition that tells them apart may be missing. Equal entries are not always repeated. Results filed as inconclusive are left out. Activity calls are given as the source filed them. Unless noted, calls follow the shape of the full dose curve.

The nature of experiment [1]: Nuclear factor erythroid 2-related factor 2/antioxidant responsive element (Nrf2/ARE) small molecule agonists: qHTS cell viability counter screen in human keratinocytes (AID 1919968; active = well fitted curve in the direction sought with a large enough effect in the repeat runs; an effect the other way counts as inactive or inconclusive; also: nearly all actives have a fitted effect of over 55% in size; also: potency is read from the fitted curve at half-maximal effect). The essentials:
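Viability counter-screen: KeratinoSens reporter cells, DMSO-delivered compounds, 23 h at 37 C, CellTiter-Fluor fluorescence.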

Experiment [2] can be described thus: Nuclear factor erythroid 2-related factor 2/antioxidant responsive element (Nrf2/ARE) small molecule agonists: luciferase reporter gene qHTS assay in human keratinocytes (AID 1919969). Also: nearly all actives have a fitted effect of over 35% in size.
The target of experiment [3] is Gonadotropin-releasing hormone receptor (Homo sapiens) (UniProt P30968). Description: Human gonadotropin-releasing hormone receptor (GnRHR) small molecule agonists, calcium flux assay in GnRHR-HEK293 cells (AID 1920063). Also: nearly all actives have a fitted effect of over 35% in size. The method, boiled down: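 Tox21-format agonist screen using human GnRHR-expressing HEK293 cells and a fluorescent calcium dye; kinetic 3-min fluorescence reading after compound addition, 15-point concentration series run in triplicate.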
Chain of Gonadotropin-releasing hormone receptor (Homo sapiens) (P30968 whole entry, looked up): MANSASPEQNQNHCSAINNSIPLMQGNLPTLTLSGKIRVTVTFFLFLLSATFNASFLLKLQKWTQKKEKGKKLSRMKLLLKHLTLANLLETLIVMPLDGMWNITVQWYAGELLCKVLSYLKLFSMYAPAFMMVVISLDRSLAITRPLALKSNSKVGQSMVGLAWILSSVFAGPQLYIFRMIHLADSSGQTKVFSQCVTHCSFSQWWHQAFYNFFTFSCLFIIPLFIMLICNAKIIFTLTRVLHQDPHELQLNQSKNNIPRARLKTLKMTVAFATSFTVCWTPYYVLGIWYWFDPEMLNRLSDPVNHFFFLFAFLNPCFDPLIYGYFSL

The target in experiment [4] is KiSS-1 receptor (Homo sapiens) (UniProt Q969F8). Description: Human kisspeptin (KISS1R) small molecule agonists, calcium flux assay in KISS1R-HEK293 cells (AID 1920064; active = well fitted curve in the direction sought with a large enough effect in the repeat runs; an effect the other way counts as inactive or inconclusive). The method, boiled down:
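Intracellular calcium mobilization in KISS1R-HEK293 cells was recorded by fluorescence (Ex/Em 480/540) for 3 min following compound addition to cells pre-loaded 1 h with calcium dye.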

A short description of experiment [5]: G protein-coupled receptor (GPCR) small molecule agonists, calcium flux assay: HEK293 wild type cell line counter screen (AID 1920065). The essentials:
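In this agonist-mode screen, ATP is the positive control and DMSO the vehicle. Cells grow 18 h before a 1 h dye incubation at 37 C; signal is taken at Ex/Em 480/540 over 3 min.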

Experiment [6] in a line: p53 small molecule agonists, cell-based qHTS assay with human liver microsomes (AID 1963577). The method, boiled down:
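Compounds act here after metabolic activation: human liver microsomes and NADPH, both at 0.5 mg/mL final, were co-added to p53RE-bla cells. Incubation ran 16 h at 37 C, followed by LiveBLAzer detection.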

A short description of experiment [7]: p53 small molecule agonists, cell-based qHTS assay with rat liver microsomes (AID 1963578). The method, boiled down:
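Read-out is beta-lactamase reporter fluorescence (LiveBLAzer, 2 h, room temperature, dark) in p53RE-bla cells treated 16 h at 37 C with compound, rat liver microsomes and NADPH, both 0.5 mg/mL final.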

The nature of experiment [8]: p53 small molecule agonists, cell-based qHTS assay with human liver microsomes: qHTS cell viability counter screen (AID 1963579). Also: nearly all actives have a fitted effect of over 45% in size. The method, boiled down: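 Cells carrying the p53 response-element beta-lactamase reporter are treated for 16 h at 37 C with test compounds in the presence of human liver microsomes and NADPH (both 0.5 mg/mL final); ATP-based CellTiter-Glo luminescence then reports viability.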

Experiment [9] in a line: p53 small molecule agonists, cell-based qHTS assay with rat liver microsomes: qHTS cell viability counter screen (AID 1963580). Also: nearly all actives have a fitted effect of over 45% in size. The method, boiled down:
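Intracellular ATP, by CellTiter-Glo luminescence, defines viability. HCT-116 p53RE-bla cells, 4,000 per well, were compound-treated in the presence of rat liver microsomes and NADPH for 16 h at 37 C.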

Experiment [10] in a line: p53 small molecule agonists, cell-based qHTS assay: qHTS cell viability counter screen (AID 1963581). Also: nearly all actives have a fitted effect of over 45% in size. The essentials: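 Compounds are pinned onto HCT-116 p53RE-bla cells and left 16 h at 37 C. Following the reporter FRET read, ATP is quantified by CellTiter-Glo luminescence after 30 min at room temperature.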
Experiment [11] is described as follows: p53 small molecule agonists, cell-based qHTS assay (AID 1963582; active = well fitted activation curve with a large enough effect in the signal ratio in the repeat runs, not every such curve was filed as active; the % refers to the signal ratio). The method, boiled down:
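Agonist activity was scored from beta-lactamase FRET fluorescence in p53RE-bla cells treated 16 h at 37 C with compounds in DMSO, substrate incubation being 2 h at room temperature.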

Experiment [12] deals with 5-hydroxytryptamine receptor 2A (Homo sapiens) (UniProt P28223). Description: 5-hydroxytryptamine receptor 2A (HTR2A) small molecule antagonists, cell-based qHTS assay (AID 1963586). Also: nearly all actives have a fitted effect of over 45% in size. The essentials: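 Antagonist-mode intracellular calcium assay: DOI (4 nM) added after 5 min compound pre-incubation at room temperature to dye-loaded HTR2A-CHO cells. Fluorescence followed for 3 min, sampled every second.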
Chain of 5-hydroxytryptamine receptor 2A (Homo sapiens) (P28223 whole entry, looked up): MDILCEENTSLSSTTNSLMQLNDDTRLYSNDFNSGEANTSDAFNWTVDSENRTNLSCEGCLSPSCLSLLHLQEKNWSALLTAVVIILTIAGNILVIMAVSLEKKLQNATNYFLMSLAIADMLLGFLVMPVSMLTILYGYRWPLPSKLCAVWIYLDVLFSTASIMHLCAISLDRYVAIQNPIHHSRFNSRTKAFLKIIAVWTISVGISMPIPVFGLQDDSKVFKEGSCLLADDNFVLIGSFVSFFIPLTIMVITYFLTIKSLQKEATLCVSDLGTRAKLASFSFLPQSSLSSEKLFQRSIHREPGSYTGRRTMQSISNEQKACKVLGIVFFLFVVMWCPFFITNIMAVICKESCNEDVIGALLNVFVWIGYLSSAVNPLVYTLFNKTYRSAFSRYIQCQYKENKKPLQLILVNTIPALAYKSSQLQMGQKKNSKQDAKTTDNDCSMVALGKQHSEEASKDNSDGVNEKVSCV

Experiment [13] has the same target. The experiment in a line: 5-hydroxytryptamine receptor 2A (HTR2A) small molecule agonists, cell-based qHTS assay (AID 1963587). Also: nearly all actives have a fitted effect of over 30% in size. The method, boiled down: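 Kinetic calcium-flux fluorescence (2 min, 1 sec intervals) after compound addition in agonist mode. HTR2A-CHO cells were cultured 18 h, then dye-loaded 1 h at 37 C.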
For experiment [14], the target named is Muscarinic acetylcholine receptor M1 (Homo sapiens) (UniProt P11229). The experiment in a line: Cholinergic receptor muscarinic 1 (CHRM1) small molecule antagonists, cell-based qHTS assay (AID 1963588). Also: nearly all actives have a fitted effect of over 40% in size. The essentials:
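CHRM1-CHO calcium-flux assay, antagonist mode. Cells were seeded 18 h, dye-loaded 1 h at 37 C and given compound for 5 min at RT, then acetylcholine was added at 50nM. FDSS fluorescence was read 3 min; 15 concentrations, three runs.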

Experiment [15] shares this target. Description: Cholinergic receptor muscarinic 1 (CHRM1) small molecule agonists, cell-based qHTS assay (AID 1963589). Also: nearly all actives have a fitted effect of over 35% in size. The essentials: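 Stable CHRM1-CHO cells (human receptor) were incubated 18 h, dye-loaded for 1 h at 37 C and exposed to test compounds for agonist activity, with calcium-dependent fluorescence followed kinetically.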
The nature of experiment [16]: cAMP Responsive Elements (CRE) small molecule agonists, cell-based qHTS assay (AID 1963590). The method, boiled down:
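FRET-based beta-lactamase readout (LiveBLAzer B/G, 2 h RT) quantified CRE activation in HEK 293T CRE-bla cells after 3 h treatment with DMSO-dissolved compounds.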

The nature of experiment [17]: cAMP Responsive Elements (CRE) small molecule antagonists, cell-based qHTS assay (AID 1963591; active = well fitted inhibition curve with a large enough effect in the signal ratio in the repeat runs, not every such curve was filed as active; the % refers to the signal ratio). The method, boiled down: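 qHTS in CRE-bla HEK 293T cells: compound in DMSO, then 0.25 uM NKH477 (final), 3 h at 37 °C/5% CO2; beta-lactamase FRET read-out after 2 h substrate incubation.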
Experiment [18] has as its target Beta-2 adrenergic receptor (Homo sapiens) (UniProt P07550). Description: Adrenergic beta2 receptor (ADRB2) small molecule antagonists, cell-based qHTS assay (AID 1963592). Also: series mostly up to about 92 µM; nearly all actives have a fitted effect of over 50% in size. The method, boiled down: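 Cells (CHO, stable ADRB2 overexpression) incubated 18-20hr at 37C; compounds added from DMSO; agonist mix (1nM isoproterenol, 100uM IBMX, 25uM Ro-20-1724) added; 0.5hr RT; d2-cAMP and anti-cAMP-cryptate added; 1hr RT; 665/615 nm read.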

Experiment [19] has as its target D(2) dopamine receptor (Homo sapiens) (UniProt P14416). The experiment in a line: Dopamine D2 receptor (DRD2) small molecule agonists, cell-based qHTS assay (AID 1963594). Also: nearly all actives have a fitted effect of over 35% in size. The method, boiled down:
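cAMP accumulation in DRD2-HEK293 cells measured by HTRF after 1 h detection; compounds added 10 min before NKH477 (200nM […]) forskolin-analogue stimulation, 30 min at room temperature, with Ro20-1724 present at 0.1 mM final.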

Experiment [20] shares this target. The experiment in a line: Dopamine D2 receptor (DRD2) small molecule antagonists, cell-based qHTS assay (AID 1963595; active = well fitted inhibition curve with a large enough effect in the signal ratio in the repeat runs, with a control signal flat; the % refers to the signal ratio). The essentials:
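Antagonism was scored as restored cAMP in HEK293-DRD2 cells. These cells were stimulated with 200 nM NKH477 and 12 nM quinpirole for 30 min at room temperature, in the presence of 0.1 mM Ro20-1724.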

Chain of D(2) dopamine receptor (Homo sapiens) (P14416 whole entry, looked up): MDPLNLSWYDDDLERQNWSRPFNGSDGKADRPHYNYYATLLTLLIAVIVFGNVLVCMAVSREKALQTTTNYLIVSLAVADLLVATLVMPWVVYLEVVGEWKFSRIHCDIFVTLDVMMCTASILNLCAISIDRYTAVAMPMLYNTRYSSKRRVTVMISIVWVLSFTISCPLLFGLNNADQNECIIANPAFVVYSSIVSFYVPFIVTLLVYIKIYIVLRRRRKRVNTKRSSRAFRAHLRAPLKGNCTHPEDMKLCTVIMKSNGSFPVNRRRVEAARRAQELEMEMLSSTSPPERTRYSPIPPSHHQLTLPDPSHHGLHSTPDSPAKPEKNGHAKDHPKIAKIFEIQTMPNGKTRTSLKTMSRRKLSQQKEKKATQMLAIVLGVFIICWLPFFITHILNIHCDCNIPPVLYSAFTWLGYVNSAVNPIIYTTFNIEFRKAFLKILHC
Chain of Beta-2 adrenergic receptor (Homo sapiens) (P07550 whole entry, looked up): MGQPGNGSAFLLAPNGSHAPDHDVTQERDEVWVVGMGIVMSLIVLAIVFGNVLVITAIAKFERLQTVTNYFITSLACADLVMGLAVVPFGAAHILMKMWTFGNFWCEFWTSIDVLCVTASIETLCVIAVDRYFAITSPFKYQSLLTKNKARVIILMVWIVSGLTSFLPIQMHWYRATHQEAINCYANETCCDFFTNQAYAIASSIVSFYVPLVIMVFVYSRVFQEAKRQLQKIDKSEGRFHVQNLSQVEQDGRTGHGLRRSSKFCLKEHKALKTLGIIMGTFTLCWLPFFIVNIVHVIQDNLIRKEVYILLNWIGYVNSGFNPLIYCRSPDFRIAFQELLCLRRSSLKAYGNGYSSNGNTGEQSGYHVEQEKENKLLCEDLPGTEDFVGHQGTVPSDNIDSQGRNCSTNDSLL
Chain of KiSS-1 receptor (Homo sapiens) (Q969F8 whole entry, looked up): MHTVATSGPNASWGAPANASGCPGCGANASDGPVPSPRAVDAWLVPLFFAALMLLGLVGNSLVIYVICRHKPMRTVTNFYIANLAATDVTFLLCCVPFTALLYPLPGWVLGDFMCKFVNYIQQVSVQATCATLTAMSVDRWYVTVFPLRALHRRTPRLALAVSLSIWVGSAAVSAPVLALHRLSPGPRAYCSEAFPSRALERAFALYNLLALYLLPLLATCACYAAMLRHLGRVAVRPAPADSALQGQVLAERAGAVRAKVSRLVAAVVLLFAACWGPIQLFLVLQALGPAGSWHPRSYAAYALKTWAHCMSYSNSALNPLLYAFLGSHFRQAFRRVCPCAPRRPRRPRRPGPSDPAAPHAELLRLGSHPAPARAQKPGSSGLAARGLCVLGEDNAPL
Chain of Muscarinic acetylcholine receptor M1 (Homo sapiens) (P11229 whole entry, looked up): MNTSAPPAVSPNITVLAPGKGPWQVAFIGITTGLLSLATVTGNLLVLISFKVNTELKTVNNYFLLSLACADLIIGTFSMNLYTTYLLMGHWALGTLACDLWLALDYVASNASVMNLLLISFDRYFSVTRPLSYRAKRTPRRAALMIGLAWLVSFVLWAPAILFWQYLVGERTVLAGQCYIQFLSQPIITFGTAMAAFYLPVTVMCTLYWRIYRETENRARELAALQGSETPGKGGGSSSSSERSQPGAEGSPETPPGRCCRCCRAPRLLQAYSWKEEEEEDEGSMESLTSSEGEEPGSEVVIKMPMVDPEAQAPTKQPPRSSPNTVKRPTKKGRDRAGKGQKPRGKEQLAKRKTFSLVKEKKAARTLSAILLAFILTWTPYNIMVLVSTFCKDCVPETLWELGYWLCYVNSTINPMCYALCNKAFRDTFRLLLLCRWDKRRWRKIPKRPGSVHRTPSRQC

Regarding `OCC1CCCO1` (stereo not drawn), the Potency result in experiment [1], in experiment [2], in experiment [3], in experiment [4], in [5] and in experiment [6] was “inactive” in each case. Besides, the Potency entry in experiment [7], in [8], in experiment [9], in experiment [10], in experiment [11] and in [12] was “inactive” throughout. Moreover, the Potency entry in [13], in experiment [14], in [15], in experiment [16], in experiment [17] and in [18] was “inactive” each time. The Potency result in [19] and in experiment [20] was “inactive” in each case.

Regarding `Cc1cccc(C)c1O`, the Potency result in experiment [1], in [2], in [3], in experiment [4], in experiment [5] and in experiment [6] was “inactive” throughout. For the same compound, the Potency entry in experiment [7], in experiment [8], in experiment [9], in [10], in experiment [11] and in experiment [12] was “inactive” in each case. The Potency result in experiment [13], in experiment [14], in experiment [15], in [16], in [17] and in [18] was “inactive” each time. The Potency result in [19] and in experiment [20] was “inactive” throughout.

`Brc1ccc(Oc2ccc(Br)cc2)cc1`: the Potency entry in [1], in experiment [2], in [3], in experiment [4], in experiment [5] and in [6] was “inactive” in each case. Also, the Potency result in experiment [7], in experiment [8], in [9], in [10], in [11] and in experiment [12] was “inactive” in each case. Further, the Potency result in experiment [13], in experiment [14], in [15], in experiment [16], in [17] and in [18] was “inactive” throughout. The Potency entry in experiment [19] and in experiment [20] was “inactive” throughout.

In the case of `Cc1ccc(S(=O)(=O)Oc2ccc(N=Nc3ccc(-c4ccc(N=Nc5c(O)ccc6cc(S(=O)(=O)O)cc(S(=O)(=O)O)c56)c(C)c4)cc3C)cc2)cc1`, in experiment [1], the Potency is 24.4 µM (active) and 17.8 µM (active). The Potency entry in experiment [2], in experiment [3], in [4], in experiment [5], in experiment [6] and in experiment [7] was “inactive” in each case. In addition, the Potency result in experiment [8], in [9], in [10], in [11], in [12] and in [13] was “inactive” each time. In addition, the Potency result in experiment [14], in [15], in experiment [16], in [17], in [18] and in [19] was “inactive” in each case.

Consider `CCCCCCCCCCCO`, for which the Potency entry in [1], in [2], in experiment [3], in [4], in [5] and in [6] was “inactive” each time. In addition, the Potency result in [7], in [8], in experiment [9], in experiment [10], in [11] and in experiment [12] was “inactive” in each case. For the same compound, the Potency entry in experiment [13], in experiment [14], in experiment [15], in experiment [16], in experiment [17] and in experiment [18] was “inactive” each time. Moreover, the Potency result in experiment [19] and in [20] was “inactive” in each case.

In the case of `CCc1cccc(C)c1N`, the Potency result in [1], in experiment [2], in experiment [3], in experiment [4], in experiment [5] and in [6] was “inactive” each time. The Potency entry in experiment [7], in experiment [8], in experiment [9], in experiment [10], in experiment [11] and in [12] was “inactive” in each case. The Potency entry in experiment [13], in experiment [14], in experiment [15], in [16], in experiment [17] and in experiment [18] was “inactive” throughout. For the same compound, in experiment [20], the Potency result was “inactive”.

With `Cc1cccc([N+](=O)[O-])c1C`, the Potency result in experiment [1], in experiment [2], in experiment [3], in experiment [4], in experiment [5] and in [6] was “inactive” in each case. For the same compound, the Potency entry in [7], in experiment [8], in [9], in [10], in experiment [11] and in experiment [12] was “inactive” each time. Also, the Potency entry in experiment [13], in experiment [14], in [15], in experiment [16], in [17] and in [18] was “inactive” in each case. The Potency result in [19] and in experiment [20] was “inactive” each time.
